# Measured values reported in the supplement of paper PMC13094657.
# Where a name gives a salt, the structure may show the parent alone. ± gives the standard deviation of the averaged measurements.
# System: MDA-MB-231
# Assay: cell viability relative to vehicle unstimulated control (fraction); higher = more viable cells
# Settings: pre-treatment time: 18 h then 24 h IFNg/TNF
# 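Note: viability of the cells left after supernatant collection, read with Deep Blue dye added for 4 h, as absorbance at 570 nm minus 600 nm.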
row,Compound,cell viability
1,COc1cc2c3cc1Oc1cc(ccc1O)C[C@@H]1c4c(cc(OC)c(O)c4Oc4ccc(cc4)C[C@H]3N(C)CC2)CCN1C [Curine] (compound dose: 10 uM),0.654 ± 0.038
2,C/C=C(/C)C(=O)O[C@H]1C(C)=C[C@]23C(=O)[C@@H](C=C(C)[C@@H](O)[C@]12O)[C@H]1[C@@H](C[C@H]3C)C1(C)C [20-Deoxyingenol 3-angelate] (compound dose: 10 uM),1.04 ± 0.05
3,CC1=C[C@@H]2C(=O)[C@]3(C=C(C)[C@H](O)[C@@]3(O)[C@@H]1O)[C@H](C)C[C@@H]1[C@H]2C1(C)C [20-Deoxyingenol] (compound dose: 10 uM),0.975 ± 0.11
4,CC(C)C1=CC(=O)[C@@](C)(C2[C@H](O)C[C@@]3(C)[C@@H]4CC=C5[C@@H](CC[C@@H](OC6OCC(O)C(O)C6OC6OC(C)C(O)C(O)C6O)C5(C)C)[C@]4(C)C(=O)C[C@]23C)O1 (stereo partly specified) [Picfeltarraenin IA] (compound dose: 10 uM),0.9887 ± 0.0091
5,C=C1[C@@H]2CCC3[C@@](CC[C@@H]4[C@H](C(=O)O)C[C@@H](O[C@@H]5O[C@H](CO)[C@@H](OS(=O)(=O)O)[C@H](OS(=O)(=O)O)[C@H]5OC(=O)CC(C)C)C[C@@]34C)(C2)[C@@H]1O (stereo partly specified) [Atractyloside (potassium salt)] (compound dose: 10 uM),0.797 ± 0.18
6,CC1=C[C@]23C(=O)[C@@H](C=C(CO)[C@@H](O)[C@]2(O)[C@H]1O)[C@H]1[C@@H](C[C@H]3C)C1(C)C [Ingenol] (compound dose: 10 uM),0.906 ± 0.051
7,C=C1CCC2C(/C=C(\C)C(=O)C3(OC(C)=O)CC(C)C(OC(=O)c4ccccc4)C3C1OC(C)=O)C2(C)C (stereo unspecified) [Euphorbia factor L3] (compound dose: 10 uM),1.05 ± 0.019
8,COc1cc2c(cc1OC)-c1c3c(cc4c1[C@H](C2)N(C)CC4)OCO3 [Dicentrine] (compound dose: 10 uM),0.83 ± 0.043
9,O=C(O)c1ccc(=O)[nH]c1 [6-hydroxypyridine-3-carboxylic acid] (compound dose: 10 uM),0.99 ± 0.039
10,C=C[C@@H]1C2=CCOC(=O)C2=CO[C@H]1O[C@@H]1O[C@H](CO)[C@@H](O)[C@H](O)[C@H]1O [Gentiopicroside] (compound dose: 10 uM),0.981 ± 0.0079
11,CC(=O)OC12COC1CC(O)C1(C)C(=O)C(O)C3=C(C)C(O)CC(O)(C(OC(=O)c4ccccc4)C21)C3(C)C (stereo unspecified) [10-Deacetylbaccatin III] (compound dose: 10 uM),0.999 ± 0.017
12,CC(C)=CCC[C@H](C(=O)O)[C@H]1CC[C@]2(C)C3=C(CC[C@@]12C)[C@@]1(C)CCC(=O)C(C)(C)[C@H]1CC3 [β-Elemonic acid] (compound dose: 10 uM),1.03 ± 0.034
13,CC(C)[C@]12CC(=O)[C@H](C)[C@H]1C2 [α-Thujone] (compound dose: 10 uM),1.05 ± 0.058
14,"CCCC(=O)O[C@@H]1[C@@H](C)[C@@]2(O)[C@@H](C=C(CO)C[C@]3(O)C(=O)C(C)=C[C@@H]23)[C@@H]2C(C)(C)[C@]12OC(=O)CCC [Phorbol 12,13-Dibutyrate] (compound dose: 10 uM)",1.09 ± 0.072
15,COc1ccc(CC2c3cc(OC)c(OC)cc3CCN2C)cc1OC (stereo unspecified) [Laudanosine] (compound dose: 10 uM),1.02 ± 0.043
16,CC1=C(O)C(=O)C=C2C1=CC=C1[C@@]2(C)CC[C@@]2(C)[C@@H]3C[C@](C)(C(=O)O)CC[C@]3(C)CC[C@]12C [Tripterin] (compound dose: 10 uM),0.0346 ± 0.01
17,CN1C2CCC1CC(O)C2 (stereo unspecified) [Tropine] (compound dose: 10 uM),0.938 ± 0.13
18,C[C@@H]1CC[C@@]2(OC1)O[C@H]1C[C@H]3[C@@H]4CC=C5C[C@@H](O[C@@H]6O[C@H](CO)[C@@H](O[C@@H]7O[C@@H](C)[C@H](O[C@@H]8O[C@@H](C)[C@H](O)[C@@H](O)[C@H]8O)[C@@H](O)[C@H]7O)[C@H](O)[C@H]6O[C@@H]6O[C@@H](C)[C@H](O)[C@@H](O)[C@H]6O)CC[C@]5(C)[C@H]4CC[C@]3(C)[C@H]1[C@@H]2C [Formosanin C] (compound dose: 10 uM),-0.00547 ± 0.0077
19,CCCCCCCCCCCCCC(=O)O[C@@H]1[C@@H](C)[C@@]2(O)[C@@H](C=C(CO)C[C@]3(O)C(=O)C(C)=C[C@@H]23)[C@@H]2C(C)(C)[C@]12OC(C)=O [Phorbol 12-Myristate 13-Acetate] (compound dose: 10 uM),1.09 ± 0.038
20,C/C=C(\C)C(=O)N[C@@H](c1ccccc1)[C@@H](O)C(=O)O[C@H]1C[C@@]2(O)[C@@H](OC(=O)c3ccccc3)[C@@H]3[C@]4(OC(C)=O)CO[C@@H]4C[C@H](O)[C@@]3(C)C(=O)[C@H](OC(C)=O)C(=C1C)C2(C)C [Cephalomannine] (compound dose: 10 uM),0.738 ± 0.071
21,CC(C)=CCCC(C)(O)C1CCC2(C)C1C(O)CC1C3(C)CCC(OC4OC(CO)C(O)C(O)C4O)C(C)(C)C3CCC12C [20(R)-Ginsenoside Rh2] (compound dose: 10 uM),1.08 ± 0.052
